Test results published in PubChem BioAssay (NCATS).
Where “and” joins values, the source holds several entries; their conditions need not be identical. Equal entries are not always repeated. Results filed as inconclusive are left out. Calls of active or inactive are those of the source. Unless noted, calls come from the whole dose curve; as a rule, active = well fitted curve in the direction sought with a large enough effect; inconclusive = small, poorly fitted or top-dose-only effect, or another doubt; inactive = no such curve, though single readings can be large; an effect the other way counts as inactive or inconclusive.

Legend:
[1] = Cell Viability - BJ (AID 421; calls by dose curve;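 note: potency is the fitted concentration of half-maximal effect; cells exposed to compound for 40 hours at 37 °C before readout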); conditions: BJ fibroblast viability, qHTS
Summary of the method: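 Cytotoxicity in human BJ foreskin fibroblasts is scored as loss of cellular ATP after a 40-hour exposure, measured by luciferase luminescence. Controls are DMSO and 100 uM tamoxifen.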

[2] = Cell Viability - MRC5 (AID 434; calls by dose curve;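 note: potency is the fitted concentration of half-maximal effect; cells exposed to compound for 40 hours at 37 °C; potency reflects cytotoxicity seen as loss of intracellular ATP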); conditions: MRC5 lung fibroblast viability, qHTS
Summary of the method: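 ATP luminescence read-out (CellTiter-Glo, 20 min RT) after 40 hr, 37 °C compound exposure of 1500 MRC5 cells/well. Data normalized to DMSO (basal) and 100 uM tamoxifen (100% inhibition); AC50 from standard Hill equation.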

[3] = Cellular Toxicity (caspase-3) HepG2 (AID 654); conditions: HepG2 caspase-3 activation, luminescence; series mostly up to 92.2 µM;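 note: cells exposed to compound for 16 hours before reading; 0% = DMSO alone and 100% = caspase signal from 100 µM tamoxifen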
Summary of the method: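 Caspase 3/7 activation is measured as a luminescence increase (aminoluciferin substrate) after 16 h compound exposure of human hepatocarcinoma HepG2 cells. AC50 values are Hill fits, scaled between DMSO baseline and 100 uM tamoxifen stimulation.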

[4] = Cellular Toxicity (caspase-3) Jurkat (AID 655); conditions: Jurkat caspase-3 activation, luminescence; caspase-3 activation: at 92.2 µM (top of the series), DMSO = 0%, tamoxifen = 100%;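 note: cells exposed to compound for 16 h at 37 °C before reading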
Summary of the method: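 Jurkat cells (5000/well) in complete medium were treated with compounds for 16 hr at 37 °C, then Caspase-Glo 3/7 luminescence was read after 20 min at room temperature. Data normalized to DMSO (basal) and 100 uM tamoxifen (100%); AC50 from Hill fit.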

[5] = Cellular Toxicity (caspase-3) SHSY5Y (AID 657); conditions: SH-SY5Y caspase-3 activation; series mostly up to 91.7 µM
Summary of the method: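 SH-SY5Y human neuroblastoma cells (1500/well) were treated with compounds for 16 h at 37 °C, then Caspase-Glo 3/7 luminescence was read after 1 h at room temperature. Data normalized to DMSO and 10 uM staurosporine; AC50 from Hill fits.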

[6] = Cellular Toxicity (caspase-3) BJ (AID 658); conditions: BJ fibroblasts, luminescence; Potency: caspase-3 activation; series mostly up to 91.7 µM
Summary of the method: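 qHTS, BJ fibroblasts, 1000 cells/well; 5 hr preincubation, 16 hr compound, 37 °C; Caspase-Glo 3/7 reagent, 1 hr RT; luminescence. DMSO = 0%, 10 uM staurosporine = 100%. Hill-equation AC50.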

[7] = Cellular Toxicity (caspase-3) MRC-5 (AID 659); conditions: MRC-5 cells, luminescence, normalized: DMSO 0%, 10 µM staurosporine 100%; series mostly up to 91.7 µM
Summary of the method: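 MRC-5 fibroblasts, 1500/well; 16 h cpd, 37 °C; Caspase-Glo 3/7, 1 h RT; lumi read. Norm: DMSO = 0%, 10 uM staurosporine = 100%. Hill-fit AC50 from qHTS conc-response.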

[8] = Cellular Toxicity (caspase-3) Mesangial (AID 660); conditions: mesangial cells, normalized: DMSO 0%, 100 µM tamoxifen 100%; series mostly up to 91.7 µM;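 note: combined caspase 3 and 7 activity read by Caspase-Glo luminescence; cells exposed to compound for 16 h before the caspase read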
Summary of the method: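 Caspase 3/7 activation measured by Caspase-Glo 3/7 luminescence (20 min, room temperature) following 16 h exposure of mesangial cells (1000/well); AC50 from Hill-equation fit, normalized to DMSO and 100 uM tamoxifen.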

[9] = Cellular Toxicity (caspase-3) SK-N-SH (AID 661); conditions: SK-N-SH caspase-3 activation, qHTS, DMSO as zero, staurosporine as full; series mostly up to 91.7 µM
Summary of the method: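 Caspase 3/7 activation was read by luminogenic substrate cleavage after 16 hour treatment of SK-N-SH cells. Signal was scaled between DMSO and 10 uM staurosporine, and concentration-response data were fitted with the Hill equation for AC50.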

[10] = Cellular Toxicity (caspase-3) Hek293 (AID 664); conditions: HEK293 caspase-3 activation, DMSO = 0%, 100 µM tamoxifen = 100%; at 92.2 µM (top of the series);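 note: cells exposed to compound for 16 h at 37 °C before readout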
Summary of the method: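 Concentration-response qHTS: caspase 3/7 activation measured by luminescent aminoluciferin substrate cleavage after 16 h compound exposure of Hek 293 cells. AC50 from Hill equation, with DMSO as basal and 100 uM tamoxifen as 100%.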

[11] = Cellular Toxicity (caspase-3) Renal Proximal Tubule (AID 667); conditions: renal proximal tubule cells, primary cells freshly taken from rat; Potency: caspase-3 activation; series mostly up to 91.7 µM;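 note: cells exposed to compound for 16 hours at 37 °C before detection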
Summary of the method: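 Primary rat proximal tubule cells, 1000/well, 5 h plating at 37 °C, then compound 16 h at 37 °C. Caspase-Glo 3/7 reagent, 1 h RT, luminescence. Normalized to DMSO (basal) and 10 uM staurosporine (100%); Hill-fit AC50.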

[12] = MultiTox-Fluor Cytotoxicity Assay - LYMP1-001 - Dead Cells (AID 946); conditions: LYMP1-001 lymphoblastoid cells, dead-cell protease fluorescence; series mostly up to 92.2 µM;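 note: 0% = DMSO and 100% = tetraoctylammonium bromide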
Summary of the method: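 Seed 2500 LYMP1-001 cells/well, incubate 5 hr at 37 C; add compound, 16 hr at 37 C; add MultiTox-Fluor reagent, 60 min RT; read dead-cell fluorescence Ex/Em=485/520. Normalize to DMSO and 15 uM tetraoctylammonium bromide.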

[13] = Cell Viability - LYMP1-002 - Assay at 16 hr (AID 948); conditions: LYMP1-002 lymphoblastoid cell viability; series mostly up to 92.2 µM;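 note: 0% = DMSO alone and full effect = 92 µM tetraoctylammonium bromide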
Summary of the method: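 Human lymphoblastoid cells (LYMP1-002), 2500/well, were preincubated 5 hr at 37 C, then exposed to compounds for 16 hr at 37 C in complete medium. Cellular ATP was read by CellTiter-Glo luminescence after 30 min at room temperature; AC50 from Hill fits.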

[14] = MultiTox-Fluor Cytotoxicity Assay - LYMP1-002 - Live Cells (AID 955); conditions: LYMP1-002 lymphoblastoid live-cell protease fluorescence viability; series mostly up to 46.1 µM; note: % is set by controls: 0 for no effect and ±100 for the full control effect
Summary of the method: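 After 16 h compound exposure at 37 C, live LYMP1-002 lymphoblastoid cells (2500/well) were quantified by cleavage of cell-permeant GF-AFC substrate, read at 405/510 nm after 60 min. Concentration-response fitted with Hill equation for AC50.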

[15] = Cell Viability - LYMP1-003 - Assay at 24 hr (AID 963); conditions: LYMP1-003 lymphoblastoid cell viability; series mostly up to 92.2 µM;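 note: plate controls were DMSO only for no effect and tetraoctylammonium bromide positive control for full effect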
Summary of the method: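 Concentration-response qHTS: ATP loss measured by CellTiter-Glo luminescence after 24 h compound exposure at 37 C. Cells were LYMP1-003 human lymphoblastoid, 2500 per well. AC50 derived via standard Hill equation modeling.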

[16] = Cell Viability - LYMP2-026 (AID 989); conditions: LYMP2-026 lymphoblastoid cell viability, qHTS; series mostly up to 92.2 µM; note: % is set by controls: 0 for no effect and ±100 for the full control effect; nearly all actives have a fitted effect of over 50% in size
Summary of the method: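 Cytotoxicity read as ATP-dependent luminescence (CellTiter-Glo, 30 min room temperature) after 24 h compound treatment at 37 C. LYMP2-026 lymphoblastoid line seeded at 2500 cells/well; AC50 derived by standard Hill equation.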

[17] = Cell Viability - LYMP1-002 - Assay at 24 hr (AID 993); conditions: LYMP1-002 lymphoblastoid cells viability; series mostly up to 92.2 µM; note: % is set by controls: 0 for no effect and ±100 for the full control effect
Summary of the method: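 qHTS cytotoxicity at 24 h: CellTiter-Glo ATP luminescence in lymphoblastoid line LYMP1-002 incubated with compound at 37 °C. Concentration-response modeled with the Hill equation for AC50; tetraoctylammonium bromide served as positive control.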

[18] = qHTS Assay for Identification of Small Molecule Inducers of Hypoxia Response (AID 2120; active = well fitted curve in the direction sought with a large enough effect in the signal ratio, with a control signal flat, not every such curve was filed as active; the % refers to the signal ratio; note: 0% is about no effect); conditions: hypoxia response reporter cells, beta-lactamase ratio readout; series mostly up to 104 µM
Summary of the method: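 Reporter induction read as the CCF4 blue/green (460nm/530nm) emission ratio after 2.5 h dye loading at room temperature. ME-180 HRE-beta-lactamase cells received titrated compounds for 17 h at 37 degrees Celsius; AC50 values derived.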

[19] = target: Peroxisome proliferator-activated receptor alpha (Homo sapiens) (UniProt Q07869); assay: qHTS assay for small molecule agonists of the peroxisome proliferator-activated receptor alpha (PPARalpha) signaling pathway (AID 651778); conditions: PathHunter PPARalpha complementation, chemiluminescence, 6 h; max response: active compounds read high; note: % of control where 0% means no effect
Summary of the method: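 Enzyme-fragment complementation assay in which ligand-bound PPARalpha translocates and forms an active enzyme that generates chemiluminescence. Cells were plated overnight, exposed to compound for 6 hr at 37 C, and then given detection reagent for 60 min at room temperature.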

[20] = qHTS assay for cell viability of the p53RE-bla HCT-116 cell line (AID 743292); conditions: p53RE-bla HCT-116 viability, ATP luminescence, 16 h; series mostly up to 95 µM; note: % is set by controls: 0 for no effect and ±100 for the full control effect; nearly all actives have a fitted effect of over 55% in size
Summary of the method: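 After plating at 4,000 cells per well and a 5 h rest at 37 C, HCT-116 cells carrying p53RE-bla received test chemicals in DMSO. Sixteen hours later at 37 C, CellTiter-Glo was added and luminescence recorded following 30 min at room temperature.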

Chain of Peroxisome proliferator-activated receptor alpha (Homo sapiens) (Q07869 whole entry, looked up, the tested form may be a part): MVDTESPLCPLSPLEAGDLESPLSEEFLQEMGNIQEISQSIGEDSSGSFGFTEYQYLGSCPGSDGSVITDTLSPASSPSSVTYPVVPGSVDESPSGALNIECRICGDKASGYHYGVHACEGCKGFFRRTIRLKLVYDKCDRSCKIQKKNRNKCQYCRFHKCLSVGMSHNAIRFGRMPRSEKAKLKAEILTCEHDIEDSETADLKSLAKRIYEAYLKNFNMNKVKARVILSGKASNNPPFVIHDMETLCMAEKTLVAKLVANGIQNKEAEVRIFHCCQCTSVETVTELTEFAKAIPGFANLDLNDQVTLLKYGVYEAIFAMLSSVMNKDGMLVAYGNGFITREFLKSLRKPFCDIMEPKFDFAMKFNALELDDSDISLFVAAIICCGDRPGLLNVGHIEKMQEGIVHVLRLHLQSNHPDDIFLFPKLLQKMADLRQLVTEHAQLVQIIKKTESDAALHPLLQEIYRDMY

C=CC1CO1 (stereo not given)
inactive: Potency [1] > 92 µM | Potency [2] > 92 µM | Potency [3] | Potency [4] | Potency [5] | Potency [6] | outcome [7] | outcome [8] | outcome [9] | caspase-3 activation [10] -0.428% | Potency [11] | Potency [12] | Potency [13] | outcome [14] | Potency [15] | Potency [16] | Potency [17] | Potency [18] | max response [19] 1.5% | Potency [20]

Cc1ccc(C(=O)O)cc1[N+](=O)[O-]
inactive: Potency [1] > 92 µM | Potency [2] > 92 µM | Potency [3] | Potency [4] | Potency [5] | Potency [6] | outcome [7] | outcome [8] | outcome [9] | caspase-3 activation [10] -1.69% | Potency [11] | Potency [12] | Potency [13] | outcome [14] | Potency [15] | Potency [16] | Potency [17] | Potency [18] | max response [19] -2.73% | Potency [20]

c1ccc2c(c1)ccc1ccccc12
inactive: Potency [1] > 92 µM | Potency [2] > 92 µM | Potency [3] | Potency [4] | Potency [5] | Potency [6] | outcome [7] | outcome [8] | outcome [9] | caspase-3 activation [10] -0.803% | Potency [11] | Potency [12] | Potency [13] | outcome [14] | Potency [15] | Potency [16] | Potency [17] | Potency [18] | max response [19] -2.79% and 0.0819% | Potency [20]

c1ccc(CSCc2ccccc2)cc1
inactive: Potency [1] > 92 µM | Potency [2] > 92 µM | Potency [3] | Potency [4] | Potency [5] | Potency [6] | outcome [7] | outcome [8] | outcome [9] | caspase-3 activation [10] 0.61% | Potency [11] | Potency [12] | Potency [13] | outcome [14] | Potency [15] | Potency [16] | Potency [17] | Potency [18] | max response [19] -0.51% | Potency [20]

CC(=O)OC(C(=O)c1ccccc1)c1ccccc1 (stereo not given)
inactive: Potency [1] > 92 µM | Potency [2] > 92 µM | Potency [3] | Potency [4] | Potency [5] | Potency [6] | outcome [7] | outcome [8] | outcome [9] | caspase-3 activation [10] -0.138% | Potency [11] | Potency [12] | Potency [13] | outcome [14] | Potency [15] | Potency [16] | Potency [17] | Potency [18] | max response [19] -5.41% | Potency [20]

CCCCCCCCC1CO1 (stereo not given)
inactive: Potency [1] > 92 µM | Potency [2] > 92 µM | Potency [3] | Potency [4] | Potency [5] | Potency [6] | outcome [7] | outcome [8] | outcome [9] | caspase-3 activation [10] 0.315% | Potency [11] | Potency [12] | Potency [13] | outcome [14] | Potency [15] | Potency [16] | Potency [17] | Potency [18] | max response [19] -3.27% | Potency [20]
